# Shiga toxin inh – inhibitors of Shiga toxin in Vero cells. Vero cells, Shiga toxin protein synthesis inhibition reporter. inhibition, % at 38.7 µM. 290,000 compounds, 9.2% hits; in the data active = inhibition mostly above about 28%, no sharp cut-off; inactive = mostly below about 43%; also: 0% is about no effect
# AmpC inh detg – blocks E. coli AmpC beta-lactamase in detergent assay; 370,000 compounds, 0.041% hits; AID 485294; Potency, µM (highest dose often 114 µM), inactives show at the highest dose activity change, negative = inhibition, actives largely listed as inhibitors; P00811; AmpC hydrolysis of nitrocefin, absorbance 480 nm, 0.01% Triton;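 also: potency is read from the fitted curve at half-maximal effect; 0% = no-compound wells and -100% = no-enzyme wells; nearly all actives have a fitted effect of over 25% in size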
# Target sequence (P00811 whole entry, looked up): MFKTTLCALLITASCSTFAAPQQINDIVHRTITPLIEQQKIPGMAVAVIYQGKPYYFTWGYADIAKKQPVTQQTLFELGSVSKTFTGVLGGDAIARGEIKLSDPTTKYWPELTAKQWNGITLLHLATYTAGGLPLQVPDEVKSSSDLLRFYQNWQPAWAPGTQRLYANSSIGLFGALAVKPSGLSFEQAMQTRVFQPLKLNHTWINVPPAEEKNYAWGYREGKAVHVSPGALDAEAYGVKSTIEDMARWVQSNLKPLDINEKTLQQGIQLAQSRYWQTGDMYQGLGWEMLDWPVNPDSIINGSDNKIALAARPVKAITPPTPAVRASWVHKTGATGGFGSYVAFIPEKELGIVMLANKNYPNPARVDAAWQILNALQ
#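 AmpC (5.3 nM in the dispensed reagent) in 20 mM phosphate pH 7.0 with 0.01% (detergent screen) or 0.0001% Triton X-100 was preincubated with compounds for 15 min at room temperature. Nitrocefin was then added from an 800 uM solution, and hydrolysis was followed at 480 nm.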
# AMA1-RON2 inh – disrupts binding of P. falciparum AMA1 to RON2. Potency, µM (series often up to 58.2 µM), inactives show at the highest dose activity change, negative = inhibition, most hits filed as inhibitors. 360,000 compounds, 0.2% hits. AID 720542. AlphaScreen AMA1-biotinylated RON2 peptide binding;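 also: potency is read from the fitted curve at half-maximal effect; 0% = vehicle wells and -100% = peptide control; nearly all actives have a fitted effect of over 45% in size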
#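 AMA1 (3D7) with his tag at 25 nM final met compounds first, then biotinylated RON2 peptide at 25 nM; detection used donor plus acceptor beads, 10 µg/mL apiece, read by AlphaScreen after 30 min at room temperature.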
# SARS PLpro yeast – inhibitors of SARS-CoV papain-like protease in yeast. S. cerevisiae expressing SARS-CoV PLpro, growth rescue. Potency, µM (highest dose often 32.9 µM), for inactives: at the highest dose activity, positive = growth rescue, usual class: activators. 330,000 compounds, 0.19% hits; calls by dose curve; also: potency is read from the fitted curve at half-maximal effect; 0% is about no effect; nearly all actives have a fitted effect of over 55% in size
# AmpC inh no detg – AmpC beta-lactamase inhibition without detergent | AID 485341 | 330,000 compounds, 0.52% hits | Potency, µM (highest dose often 57.1 µM), without a hit: at the top dose activity change, negative = inhibition, most hits filed as inhibitors | AmpC nitrocefin hydrolysis, absorbance 480 nm, 0.0001% Triton;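 also: potency is read from the fitted curve at half-maximal effect; plate controls were no compound for no effect and no enzyme for full effect; nearly all actives have a fitted effect of over 20% in size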
#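 AmpC (5.3 nM in the dispensed reagent) in 20 mM phosphate pH 7.0 with 0.01% (detergent screen) or 0.0001% Triton X-100 was preincubated with compounds for 15 min at room temperature. Nitrocefin was then added from an 800 uM solution, and hydrolysis was followed at 480 nm.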
# Cycloheximide cs – counter-screen hit for Shiga toxin inhibitors, cycloheximide | max response, % | 300,000 compounds, 12% hits | cell reporter, cycloheximide protein synthesis inhibition counterscreen; in the data active = max response mostly above about 13%, no sharp cut-off; inactive = mostly below about 14%; also: read at 38.3 µM for the half of the compounds with a filed dose; 0% is about no effect
# Active calls of the source: *; ? = inconclusive; · = no result given; [ ] = dose if it differs, or a comment. The entries come from a sample that favours hits as a whole. Unless noted, calls follow the shape of the dose curve; as a rule, active = well fitted curve in the direction sought with a large enough effect; inconclusive = small, poorly fitted or top-dose-only effect, or another doubt; inactive = no such curve, though single readings can be large; an effect the other way counts as inactive or inconclusive.
SMILES,Shiga toxin inh,AmpC inh detg,AMA1-RON2 inh,SARS PLpro yeast,AmpC inh no detg,Cycloheximide cs
CN(C)/C=N/C(=S)Nc1ccc(Cl)cc1Cl,74.3*,-3.6%,8.4%,-1.6%,-14.4%,57.3*
O=C(CSc1nnc(C2CCCCC2)o1)Nc1ccccc1Cl,71.2*,?,20.1%,2.8%,-4.8%,15.2
COc1cc(/C=N/Nc2ccccn2)ccc1OCC(C)C,62.5*,-2.1%,12.6%,-1.7%,-20.4%,34.3*
COc1ccc2oc(=O)c(/C(C)=N/Nc3nc(-c4cc(C)ccc4C)cs3)cc2c1,-2.4,-10.8%,30.9%,2.0%,-48.1%,2.1
CC(C)(C)c1ccc(C(=O)NC(=S)N2CCCCCC2)cc1,34.5,-13.2%,79.7%,-14.7%,-26.6%,19.8*
Clc1cncc(Cl)c1N/N=C/c1ccccc1,48.1*,?,-23.5%,-4.2%,-25.9%,28.8*
CCC(=O)Nc1nc(-c2ccc3c(c2)CC(C)N3S(C)(=O)=O)cs1 (centres undefined),39.3,-7.0%,-17.1%,-0.8%,-6.5%,26.2*
COc1cc(OC)cc(C(=O)Nc2nc3ccc(S(C)(=O)=O)cc3s2)c1,52.2*,0.5%,7.5%,-4.3%,-25.3%,16.6
COc1ccc2c3c(cccc13)C(=O)N(O)C2=O,-4.5,3.3%,-1.4%,-59.9%,-12.2%,-1.8
c1csc(-c2noc(CN3CCOCC3)n2)c1,41.2*,3.3%,-20.7%,-0.4%,-6.9%,31.1*
COCCNC(=S)NNC(=O)CSCc1ccc(Cl)cc1Cl,42.6*,-1.9%,49.1%,-0.9%,-10.8%[2.29 µM],-2.7
O=S(=O)(Nc1ccc(N2CCCCC2)cc1)c1ccccc1,25.8,9.2%,-18.2%,-22.6%,-19.4%,17.9*
CCCCC1=NN(C(=O)c2cocc2C)C(O)(C(F)(F)F)C1 (centres undefined),32.3*,-7.3%,67.1%,-21.0%,-22.4%,20.4*
C=CC(=O)NCc1ccc(-c2csnn2)cc1,-14.9,?,14.4%,0.8%,37.2%,-0.5
Nc1nc(Nc2ccc(Cl)cc2Cl)nc(C(F)(F)F)n1,65.4*,-0.4%,16.1%,-2.6%,-15.9%,42.6*
COc1cc2c(cc1NCc1ccc3c(c1)OCO3)oc1ccccc12,68.2*,-13.1%,31.6µM*,1.5%,-23.8%,37.2*
Cc1nc2sc(-c3ccccc3)cc2c(=O)n1/N=C/N(C)C,72.1*,-6.0%,5.5%,0.5%,9.8%[2.29 µM],37.3*
O=[N+]([O-])c1cccc(Nc2c([N+](=O)[O-])ccc3nonc23)c1,-12.0,-2.8%,-1.2%,-0.1%,-8.5%,-3.0
CCOC(=O)N1CCN(C(=O)c2ccc(NC(=O)c3ccc(C)cc3)cc2)CC1,33.8,4.0%,7.0%,-0.1%,-4.2%,31.4*
Cc1cccc(CSc2ncc(CO)n2Cc2ccc(F)cc2)c1,·,9.2%,·,·,·,·
COC(=O)c1ccc(CSc2nc3ccc(S(N)(=O)=O)cc3[nH]2)cc1,17.8,3.8%,4.4%,5.8%,-37.1%,11.1
C/C(=N\N1CCCCCC1)c1c(O)n(-c2ccccc2)c(=O)[nH]c1=O,-2.2,?,3.5%[11.6 µM],-10.0%,-14.2%,0.2
Cc1ccccc1-c1nc(CS(=O)(=O)CC(=O)NC2CC2)c(C)o1,-4.3,-0.7%,2.0%,-2.0%,9.7%,-10.4
O=S(=O)(N/N=C/c1ccc2c(c1)OCCO2)c1ccccc1,60.4,-5.4%,11.0%,2.0%,-49.4%,20.5*
N#CN=CN1CC=C(c2ccc(Cl)cc2)CC1,·,·,6.8%,·,·,·
SMILES,Shiga toxin inh,AmpC inh detg,AMA1-RON2 inh,SARS PLpro yeast,AmpC inh no detg,Cycloheximide cs
Cc1ccc(S(=O)(=O)NCCC(=O)N2CCN(S(=O)(=O)c3cccc(F)c3)CC2)cc1C,·,-13.2%,-3.9%,1.0%,40.4%,·
Cc1ccc(NC(=O)C2CCCNC2=O)nc1 (centres undefined),-5.2,-0.6%,3.1%,0.9%,-13.6%,-2.7
CCc1ccccc1NC(=O)Nc1ccc(F)cc1,31.0,-6.1%,10.0%,-0.4%,-24.9%,14.5*
CCOc1cc(/C=N/N=C(N)N)ccc1OCc1ccc(Cl)cc1,-22.6,4.7%,-3.9%,14.1%,-8.9%,-11.7
Cc1ccc(S(=O)(=O)N2CCOCC2)cc1NC(=O)C1CC(=O)N(c2ccc3c(c2)OCCO3)C1 (centres undefined),·,0.0%,32.1%,2.5%,0.0%,·
CC(=O)c1ccc(OCc2cc(C(=O)N3CCCCC3c3cccnc3)no2)cc1 (centres undefined),80.5*,-7.6%,-9.3%,-10.8%,61.9%,54.3*
O=[N+]([O-])c1cccc(S(=O)(=O)N/N=C/c2ccc(O)cc2)c1,-11.3,-3.6%,-5.6%,-1.8%,-35.6%,-0.6
CCc1nnc2n1N=C(c1cccc([N+](=O)[O-])c1)CS2,-9.7,-6.1%,0.0%,-0.5%,1.1%,-1.4
O=C(CSc1nnc2ccccn12)Nc1cccc(-c2nc3ccccc3s2)c1,39.4*,-8.0%,4.3%,-2.4%,-23.7%,15.5
O=[N+]([O-])c1cc(/C=N/N2CCN(Cc3ccccc3)CC2)ccc1Cl,-6.4,-5.1%,-6.3%,-0.8%,-20.9%,-0.8
CC1(C)CC(=O)c2cc(NC(=O)c3ccc(F)cc3)c(=O)oc2C1,-3.8,-13.9%,16.5%,0.7%,-15.9%,2.0
CC(=O)Nc1ccc(C(=O)N/C(=C/c2ccccc2)C(=O)Nc2cccc(C(=O)O)c2)cc1,1.1,1.2%,-1.0%,-0.6%,-0.8%,-3.1
OCCOCCOc1cccc2[nH]ccc12,-1.0,2.8%,-2.7%,0.2%,-7.0%,-3.7
COc1ccc(/C=C/c2ccncc2)cc1OC,57.3*,3.5%,2.6%,-18.1%,-5.0%,27.9*
O=C1/C(=C/c2ccccc2)Oc2cc(OC(=O)N3CCOCC3)ccc21,10.5,-7.0%,7.0%,-12.0%,144.2%,18.6*
O=[N+]([O-])c1cc(S(=O)(=O)N2CCCCC2)ccc1NCCCN1CCOCC1,42.1*,?,-9.1%,-3.9%,2.7%,43.0
COc1cccc2oc(-c3ccco3)cc(=O)c12,23.7,?,-2.0%,-16.2%,-22.0%,29.6*
CC(C)(C)n1ncc2c(=O)n(Cc3ccc(Cl)cc3Cl)cnc21,26.4,-5.3%,-20.9%,-2.8%,-22.0%,2.6
CC(C)CCN1CCNC(=O)C1CC(=O)NCCCN1CCOCC1 (centres undefined),4.5,-8.0%,27.8%,13.1%,11.1%,-2.6
O=C(CCn1c(=O)oc2ccccc21)NCCN1CCc2ccccc2C1,-11.4,?,-9.7%,2.4%,-1.4%,1.5
O=C(COC(=O)/C=C/c1ccccc1)NCCC1=CCCCC1,-4.7,-7.6%,9.2%,3.3%,2.8%,8.4
C=CCOc1ccc(/C=N/Nc2ccccn2)cc1OC,101.1*,2.1%,29.0%,-0.8%,-21.5%,57.2*
Oc1cccc2nc3ccccc3nc12,43.7,-0.3%,62.9%,-6.5%,-7.5%,20.9*
CN1CCN(CCC(=O)N/N=C/c2ccccc2F)CC1,-4.0,-1.5%,10.7%,6.8%,-8.3%,-1.9
CC1Oc2ccccc2C(=O)N(CC(=O)c2ccc3c(c2)OCCO3)C1=O (centres undefined),71.9*,0.6%,-5.9%,-3.6%,-19.2%,30.4*
NC(N)=NCCC[C@H](N)C(=O)NCC(=O)N[C@@H](CC(=O)O)C(=O)N[C@@H](CO)C(=O)O,-3.9,·,·,·,·,-12.0

# From PubChem
